This is an account of results in ChEMBL document CHEMBL3988442, “University of Dundee, Small-Polar-MMV Screening Library” (2021).

The campaign covered roughly 69,000 compounds. About 420 (0.61%) showed an effect of 50% or more. Shown is part of a subset that was picked to be rich in strong results.

The assay deals with T1, Histidine--tRNA ligase (Leishmania infantum) (UniProt A4I591).
T1 sequence (whole entry): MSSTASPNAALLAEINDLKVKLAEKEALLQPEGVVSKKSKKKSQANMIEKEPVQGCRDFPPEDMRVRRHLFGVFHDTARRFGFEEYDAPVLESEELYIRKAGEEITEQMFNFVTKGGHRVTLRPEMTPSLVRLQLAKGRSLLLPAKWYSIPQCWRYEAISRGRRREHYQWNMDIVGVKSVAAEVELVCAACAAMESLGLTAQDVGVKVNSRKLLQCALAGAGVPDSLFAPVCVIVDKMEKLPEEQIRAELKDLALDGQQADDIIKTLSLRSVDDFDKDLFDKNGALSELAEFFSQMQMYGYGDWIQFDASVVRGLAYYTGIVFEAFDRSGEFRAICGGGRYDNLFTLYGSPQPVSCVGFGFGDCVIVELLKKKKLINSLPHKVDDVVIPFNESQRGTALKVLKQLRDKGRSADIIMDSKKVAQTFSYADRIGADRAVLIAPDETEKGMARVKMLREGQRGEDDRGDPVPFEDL
In words: Leishmania infantum Histidine tRNA synthetase (LdHisRS). The class given is functional. Details: scale not given: in the data most compounds retested in dose-response had high values. Particulars: 30 µM.
For `c1ccc(CN2CC[C@@H]3O[C@H](COCc4ccncc4)CC[C@@H]32)nc1`, the Percent Effect amounted to 10.9%. The value for `CN(C)CCNC(=O)C1Cc2nc(-c3ccccc3)sc2N1CC1CC1` (stereo not drawn) was 20.8%; that for `Cn1cc(NC(=O)C2CC(c3ccccc3)C2)ccc1=O` (stereo not drawn) was 71.3%; that for `CCN1CCN(Cc2coc(-c3cccc(F)c3)n2)CC1` was 21.9%. To `O=C(O)[C@]12CCCN(Cc3ccsc3)C[C@H]1CN(c1ncccn1)C2` belongs 10.5%. As for `COc1cc(N2C[C@H]3CN(C(=O)c4cnccn4)C[C@H]3C2)ncn1`, the Percent Effect came to 5.26%. As for `CCCN(C(=O)c1cccnc1)c1nc2c(s1)CCc1c-2cnn1C`, the Percent Effect amounted to 101%.

On to `c1cncc(NCCNC2CCSC2)c1` (stereo not drawn), for which the Percent Effect came out at 62.9%.

With `Cn1cc(NS(=O)(=O)c2ccc(C(F)(F)F)cc2)ccc1=O`, the Percent Effect worked out at 38.2%. Consider `Cc1nccc(-c2cccc(NCC(=O)N3CCc4sccc4C3)c2)n1`, for which the Percent Effect was 50%. As to `COCCCN1CCc2cncnc2C1`, the Percent Effect came to 50.6%. As for `CN(C)C(=O)[C@@H]1CCO[C@@H]2CCN(c3ncccn3)C[C@@H]21`, the Percent Effect turned out to be 0%.

Turning to `O=C(Nc1c(N2CCCC2)cccc1N1CCCC1)c1cnsn1`, the Percent Effect is 15.4%. On to `Cc1cc(-c2nn(C)c(Cl)c2CN2CC[C@H](CO)[C@@H](O)C2)no1`, for which the Percent Effect was 2.78%. On to `CCS(=O)(=O)N1CCO[C@H]2[C@H](OCC3CCCC3)CC[C@@H]21`, for which the Percent Effect was 20.8%. As to `CS(=O)(=O)N1C[C@@H]2CC[C@H](C1)N(Cc1ccsc1)C2`, the Percent Effect was 31.2%.

Take `Cc1nc(CN2C(=O)CC[C@H]3[C@@H]2CCN3C(=O)c2ccsc2)cs1`: the Percent Effect worked out at 16.5%. Take `CNc1nc2c(s1)C(c1ccc(Cl)cc1Cl)CC(=O)N2` (stereo not drawn): the Percent Effect was found to be 62.5%. The value for `CC(=O)N1CCCCC1c1nnc2n1CCNC2` (stereo not drawn) was 2.76%. As for `Cc1ccc(F)cc1CC(=O)N1CC[C@@]2(O)CCNC[C@H]2C1`, the Percent Effect was 4.92%. In the case of `CCOc1nnc(CN(C)C2CCCN(c3ccc(C)nn3)C2)s1` (stereo not drawn), the Percent Effect amounted to 27%.

As to `CC(=O)N1CCN(C(=O)CNc2ccc3sccc3c2)CC1`, the Percent Effect was 27.2%.

On to `Cc1cnc(C(=O)N2CCC(COCc3ccccc3)C2)cn1` (stereo not drawn), for which the Percent Effect came out at 2.67%. As to `CC(C)NC(=O)c1sc2ccccc2c1[C@H]1CC[C@H](CN)CC1`, the Percent Effect was 8.45%. On to `O=C1CC(c2cccnc2)c2c(c(C(=O)O)cn2-c2ccc(Cl)cc2)N1` (stereo not drawn), for which the Percent Effect was found to be 27.2%.

For `CC(C)c1nc2cc(NC(=O)Cn3ccccc3=O)ccc2o1`, the Percent Effect was 12%. For `c1cc(CN2CCCCC2)cc(NCc2cc[nH]n2)c1`, the Percent Effect stood at 15.8%. In the case of `Cc1ccc(NS(=O)(=O)c2cnn(Cc3ccccc3)c2)c(C(=O)O)c1`, the Percent Effect was 23.9%.

As for `COc1ccc(N)c(N2CCN(C(C)=O)CC2)n1`, the Percent Effect is 61.6%.

Take `O=C(CC1CC1)N[C@@H]1CN(Cc2ccco2)C[C@@H]2CCCO[C@@H]21`: the Percent Effect was 17.1%.

Turning to `COCCN(C(=O)c1cnccn1)c1nc2c(s1)CCc1c-2cnn1C`, the Percent Effect worked out at 51%. `Cc1ccc(C(=O)N2C[C@@H]3CC[C@H](C2)N(CC2CCC2)C3)s1`: the Percent Effect turned out to be 21.9%.

With `O=C([C@H]1CN(Cc2ccoc2)C[C@H]2OCC[C@@H]12)N1CCCCO1`, the Percent Effect was determined as 22.2%. As to `Clc1cc(NCc2ncc[nH]2)nc2[nH]ccc12`, the Percent Effect was found to be 10.8%. On to `Cn1nc2c(cc1=O)CN(Cc1nnc(C3CC3)o1)CC2`, for which the Percent Effect was 97.9%.

As to `CS(=O)(=O)N1CC[C@H]2C[C@@H](C(=O)N3CCOCC3)O[C@@H]2C1`, the Percent Effect turned out to be -3.77%. For `CN(C)C(=O)c1cccc(NC(=O)Cc2cc(F)ccc2F)n1`, the Percent Effect amounted to 19.7%.

For the compound `CC(C)C(C)NC(=O)Nc1cccn(C)c1=O` (stereo not drawn), the Percent Effect came to 63.4%. With `CC(C)NC(=O)N1CC[C@@H]2CN(Cc3ccccc3)S(=O)(=O)[C@@H]2CC1`, the Percent Effect was determined as 1.5%. For `CC(C)NC(=O)[C@]12COC[C@H]1CN(Cc1cnn(C)c1)C2`, the Percent Effect came to 12.5%.

Take `CS(=O)(=O)NC1CCN(C(=O)c2ccc(F)cc2)CC1`: the Percent Effect was found to be 28.1%. In the case of `CN(CCO)Cc1nnc(C2CCN(C[C@H]3[C@@H]4CNC[C@@H]43)CC2)n1C`, the Percent Effect is 9.38%. As to `O=C([C@H]1C[C@H]2OCC[C@H]2N(CCc2ccccc2)C1)N1CCCCO1`, the Percent Effect was determined as 9.02%. As to `Cn1nc2c(cc1=O)CN(Cc1coc(-c3ccc(F)cc3)n1)CC2`, the Percent Effect worked out at 90.3%.

For the compound `CCOCC(=O)Nc1cc(C)cnc1OC`, the Percent Effect came to 9.52%. As for `CN(C)C(=O)N1C[C@@H]2COC[C@]2(CNS(C)(=O)=O)C1`, the Percent Effect came out at 4.51%. The value for `CS(=O)(=O)N1C[C@@H]2CC[C@H](C1)N(Cc1cscn1)C2=O` was 15.2%; that for `O=C(c1ccco1)N1CC[C@H]2[C@H]1CCN2CC1CCOCC1` was 6.57%; that for `Cc1noc(C)c1CNc1cccc(C(=O)N(C)c2ccccc2)c1` was -0.855%. `COCC(=O)N1CC[C@H]2O[C@@H](C)C[C@H]2C1`: the Percent Effect was 12%. For `CCOc1ccc(C(=O)N2C[C@H]3CC[C@@H]2CN(C)C3)cc1OCC`, the Percent Effect is 15.1%. In the case of `CN(C)S(=O)(=O)N1C[C@H]2CCC[C@@]2(COCc2ccccn2)C1`, the Percent Effect is -17.6%. As to `Cn1cc(CN2CC[C@H]3O[C@H](C(=O)NCc4ccco4)CC[C@H]32)cn1`, the Percent Effect amounted to 9.43%. The value for `CC(=O)N1C[C@@H]2CC[C@H](C1)N(C(=O)CCc1n[nH]c3c1CCCC3)C2` was 17.7%.

Turning to `CCCN1C[C@H]2CC[C@@H]1CN(Cc1cccc(O)c1)C2`, the Percent Effect was 32.9%. Consider `O=C(NCc1cccs1)[C@@H]1CC[C@@H]2[C@@H](CCN2c2ncccn2)O1`, for which the Percent Effect worked out at 17.9%. `O=C(NCc1cccnc1)[C@H]1C[C@@H]2CCN(c3ccncn3)C[C@H]2O1`: the Percent Effect was 15.3%. Take `Cc1nnc(NC(=O)NCc2ccoc2)s1`: the Percent Effect worked out at 7.69%.
